From article PMC7155171, “Probing the Open Global Health Chemical Diversity Library for Multistage-Active Starting Points for Next-Generation Antimalarials” (ACS Infectious Diseases, 2020)
In all, about 68,000 compounds were measured (“% viability”: median about 1.1, lowest 2% from about 0.96 on). For the sample, the lowest values were picked, then their nearest neighbours and some compounds at random. The numbers are fractions of the control, whatever unit the source prints.

tested on: P. falciparum (NF54) stage V gametocytes; set-up: Mature stage V gametocyte viability, MitoTracker Red CMXRos high-content imaging; conditions: primary screen, n=2, fraction of DMSO control; 72 h, 2 µM; inhibitor

Compared with `CCc1c(C)[nH]c2cc(C3CCN(Cc4ccccc4F)C3)nn2c1=O` (centres unmarked) [DDD01270117], `Cc1[nH]c2cc(C3CCN(Cc4ccccc4F)C3)nn2c(=O)c1C` (centres unmarked) [DDD01060615] is higher in “% viability” value: 0.9474% for the first, 0.9944% for the second.

Compared with `CCc1c(C)[nH]c2cc(C3CCN(Cc4cccnc4)C3)nn2c1=O` (centres unmarked) [DDD01060570], `CCc1c(C)[nH]c2cc(C3CCN(Cc4cccc(F)c4)C3)nn2c1=O` (centres unmarked) [DDD01060569] is higher in “% viability” value: 1.145% for the first, 1.163% for the second.

Going from `Cc1[nH]c2cc(C3CCN(Cc4cccc(F)c4F)C3)nn2c(=O)c1C` (centres unmarked) [DDD01270135] to `CCc1c(C)[nH]c2cc(C3CCN(Cc4ccc(F)cc4)C3)nn2c1=O` (centres unmarked) [DDD01060568], the “% viability” value rises from 0.8996% to 1.103%.

Compared with `Cc1nsc(N2CCCN(CC(=O)N(C)C3CC3)CC2)n1` [DDD01066804], `Cc1nnsc1C(=O)N1CCCCC1c1cc2[nH]c(C)c(C)c(=O)n2n1` (centres unmarked) [DDD01059036] is lower in “% viability” value: 1.153% for the first, 1.123% for the second.

First: COCCCC(=O)N1CC(=O)Nc2cc(Br)ccc21 [DDD01075689]
Second: Cc1[nH]n(C2CCS(=O)(=O)C2)c(=O)c1Cc1ccc(Br)cc1 (centres unmarked) [DDD01026979]
The “% viability” value of the first is higher: 1.221% for the first, 1.197% for the second.

Compared with `Cc1ncc(CN2CCc3[nH]c4cc(C(C)(C)C)nn4c(=O)c3C2)n1C` [DDD01058400], `Cc1ncc(CN2CCc3c([nH]c4cc(C5CC5)nn4c3=O)C2)n1C` [DDD01058398] is lower in “% viability” value: 1.122% for the first, 1.038% for the second.

Compared with `O=C(CNC(=O)N1CCc2c([nH]c3ccc(Cl)cc23)C1)N1CCOCC1` [DDD01035668], `Fc1cccc(C2=NN=CC2=C2NC(CN3CCOCC3)=NO2)c1` [DDD01244908] is higher in “% viability” value: 1.056% for the first, 1.1236% for the second.

Compared with `Cc1[nH]n(-c2ccccc2)c2nc(C(C)(C)CN3CCN(C)CC3)nc1-2` [DDD01252143], `Cc1[nH]n(C2CCS(=O)(=O)C2)c(=O)c1Cc1ccccc1` (centres unmarked) [DDD01026976] is higher in “% viability” value: 1.131% for the first, 1.15% for the second.

First: CCCn1ncc(-c2nc3c[nH]n(CC)c-3n2)c1C [DDD01252709]
Second: CCn1[nH]cc2nc(-c3ccc(OC)c(COC)c3)nc1-2 [DDD01253750]
The “% viability” value of the first is lower: 1.088% for the first, 1.204% for the second.

First: CCn1[nH]cc2nc(-c3cc4c(cc3OC)OCO4)nc1-2 [DDD01244413]
Second: COc1cc(F)ccc1-c1nc2c(C3CC3)[nH]n(C)c-2n1 [DDD01248843]
The “% viability” value of the first is higher: 1.126% for the first, 1.111% for the second.

Going from `CCc1c(C)nn2c(=O)cc(C3CCN(C(=O)c4ccccn4)C3)[nH]c12` (centres unmarked) [DDD01056906] to `CCc1c(C)nn2c(=O)cc(C3CCN(C(=O)c4cnn(C)c4)C3)[nH]c12` (centres unmarked) [DDD01056908], the “% viability” value rises from 1.115% to 1.149%.

Compared with `CCc1ccc(NC(=O)Nc2c(O)c3ccccc3oc2=O)cc1` [DDD01037337], `CSc1cccc(NC(=O)Nc2c(O)c3ccccc3oc2=O)c1` [DDD01037688] is lower in “% viability” value: 1.219% for the first, 1.182% for the second.

Going from `CN(CCCc1ccccc1)C(=O)CCC1=NC(=C2N=CN=N2)NO1` [DDD01062165] to `COCC(=O)Nc1[nH]nc2c1c(C)nn2Cc1cccc(OC)c1` [DDD01063147], the “% viability” value rises from 0.9845% to 1.204%.

Compared with `CCc1cc(=O)n2nc(C3CCN(C(=O)c4cccnc4)CC3)cc2[nH]1` [DDD01057176], `COc1ccc(F)cc1-c1nc2c(C3CC3)[nH]n(C)c-2n1` [DDD01250494] is lower in “% viability” value: 1.192% for the first, 1.074% for the second.

In the case of `COc1cc(OC)c(-c2nc3c(C4CC4)[nH]n(C)c-3n2)cc1OC` [DDD01244474], the “% viability” value was 0.9472%.
